Measurements as given in PubChem BioAssay (Tox21).
Results filed as inconclusive are left out. Activity calls are given as the source filed them. Unless noted, calls come from the whole dose curve; as a rule, active = well fitted curve in the direction sought with a large enough effect in the repeat runs; inconclusive = weak or mixed curves; inactive = no such curve, though single readings can be large; an effect the other way counts as inactive or inconclusive.

Assays:
[1] = qHTS assay to identify aromatase inhibitors - cell viability counter screen (AID 743084);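 note: cells stimulated with testosterone during compound exposure; nearly all actives have a fitted effect of over 55% in size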
[2] = qHTS assay to identify small molecule that activate the aryl hydrocarbon receptor (AhR) signaling pathway - cell viability counter screen (AID 743086);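 note: HepG2 liver cells carrying the AhR DRE luciferase reporter; series mostly up to about 70 µM; nearly all actives have a fitted effect of over 45% in size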
Outline: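 HepG2-AhR-luc (HG2L7.5c1) cells, 4000/well, were preincubated 5 h at 37C, exposed to compound in qHTS format for 24 hr at 37C, then given CellTiter-Fluor for 30 min; viability was read as fluorescence in the reporter wells.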

[3] = molecular target: Peroxisome proliferator-activated receptor gamma (Homo sapiens) (UniProt P37231); experiment: qHTS assay to identify small molecule agonists of the peroxisome proliferator-activated receptor gamma (PPARg) signaling pathway (AID 743094; active = well fitted activation curve with a large enough effect in the signal ratio in the repeat runs, not every such curve was filed as active; the % refers to the signal ratio)
Outline: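 Stably transfected HEK293H cells (GeneBLAzer PPARg UAS-bla) were incubated with test substances for 17 h at 37C after a 5 h pre-incubation; beta-lactamase activity was then detected by FRET substrate fluorescence.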

[4] = molecular target: Peroxisome proliferator-activated receptor gamma (Homo sapiens) (UniProt P37231); experiment: qHTS assay to identify small molecule antagonists of the peroxisome proliferator-activated receptor gamma (PPARg) signaling pathway (AID 743191; calls by dose curve; note: series mostly up to about 63 µM; nearly all actives have a fitted effect of over 30% in size)
Outline: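 GeneBLAzer PPARg UAS-bla HEK293H cells carrying a UAS-driven beta-lactamase reporter were plated at 3000 cells/well, preincubated 5 h at 37C, then given compound for 17 h at 37C; LiveBLAzer B/G FRET substrate was read after 1 h at room temperature.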

[5] = qHTS assay to identify small molecule antagonists of the peroxisome proliferator-activated receptor gamma (PPARg) signaling pathway - cell viability counter screen (AID 743194); note: nearly all actives have a fitted effect of over 55% in size
Outline: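 PPARg-UAS-bla HEK293H cells were plated, rested 5 h at 37 C, then treated with compounds plus rosiglitazone (50 nM final) for 17 h at 37 C; viability was then read by CellTiter-Glo luminescence after 30 min at room temperature.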

[6] = qHTS assay for small molecule agonists of the antioxidant response element (ARE) signaling pathway (AID 743202; active = well fitted activation curve with a large enough effect in the signal ratio in the repeat runs, not every such curve was filed as active; the % refers to the signal ratio; note: potency is the fitted concentration of half-maximal effect)
Outline: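 Compounds delivered in DMSO to ARE-bla HepG2 cells (2,000 cells/well, pre-incubated 5 h) and left 16 h at 37 C. LiveBLAzer B/G FRET substrate then added for 2 h at RT before fluorescence reading.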

[7] = qHTS assay for small molecule activators of the heat shock response signaling pathway - cell viability counter screen (AID 743209); note: nearly all actives have a fitted effect of over 50% in size
Outline: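 Quantitative HTS format, Tox21 10K library. HeLa cells carrying an HSE-driven beta-lactamase reporter were treated 5 h at 37 C, then assessed for viability by CellTiter-Glo luminescence.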

[8] = qHTS assay for small molecule agonists of the antioxidant response element (ARE) signaling pathway - cell viability counter screen (AID 743203; calls by dose curve; note: nearly all actives have a fitted effect of over 55% in size)
Outline: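 Cells (ARE-bla HepG2, 2,000/well) receive DMSO-dissolved compounds after a 5 hrs rest. Plates incubate 16 hrs at 37C/5% CO2. CellTiter-Glo luminescence is then recorded after 30 min at room temperature.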

[9] = qHTS assay for small molecule activators of the heat shock response signaling pathway (AID 743210; active = well fitted activation curve with a large enough effect in the signal ratio in the repeat runs, with a control signal flat, not every such curve was filed as active; the % refers to the signal ratio;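 note: HeLa cells with beta-lactamase reporter driven by heat shock elements; series mostly up to about 63 µM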)
Outline: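 Reporter gene assay: HeLa cells stably bearing an HSE-bla construct, compound treatment 5 h at 37 C, LiveBLAzer substrate 2.5 h at RT, fluorescence intensity.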

[10] = molecular target: Aryl hydrocarbon receptor (Homo sapiens) (UniProt P35869); experiment: qHTS assay to identify small molecule that activate the aryl hydrocarbon receptor (AhR) signaling pathway (AID 743085);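 note: HG2L7.5c1 human HepG2 liver cells with stably integrated DRE-driven firefly reporter; series mostly up to about 70 µM; nearly all actives have a fitted effect of over 15% in size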
Outline: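 Stably transfected human liver carcinoma cells (HG2L7.5c1; 20 DRE-firefly luciferase) were incubated 5 h, dosed, and kept 24 h at 37C. Agonism was scored from increased luciferase luminescence.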

Measured: Potency

Aryl hydrocarbon receptor (Homo sapiens), sequence (P35869 whole entry, looked up): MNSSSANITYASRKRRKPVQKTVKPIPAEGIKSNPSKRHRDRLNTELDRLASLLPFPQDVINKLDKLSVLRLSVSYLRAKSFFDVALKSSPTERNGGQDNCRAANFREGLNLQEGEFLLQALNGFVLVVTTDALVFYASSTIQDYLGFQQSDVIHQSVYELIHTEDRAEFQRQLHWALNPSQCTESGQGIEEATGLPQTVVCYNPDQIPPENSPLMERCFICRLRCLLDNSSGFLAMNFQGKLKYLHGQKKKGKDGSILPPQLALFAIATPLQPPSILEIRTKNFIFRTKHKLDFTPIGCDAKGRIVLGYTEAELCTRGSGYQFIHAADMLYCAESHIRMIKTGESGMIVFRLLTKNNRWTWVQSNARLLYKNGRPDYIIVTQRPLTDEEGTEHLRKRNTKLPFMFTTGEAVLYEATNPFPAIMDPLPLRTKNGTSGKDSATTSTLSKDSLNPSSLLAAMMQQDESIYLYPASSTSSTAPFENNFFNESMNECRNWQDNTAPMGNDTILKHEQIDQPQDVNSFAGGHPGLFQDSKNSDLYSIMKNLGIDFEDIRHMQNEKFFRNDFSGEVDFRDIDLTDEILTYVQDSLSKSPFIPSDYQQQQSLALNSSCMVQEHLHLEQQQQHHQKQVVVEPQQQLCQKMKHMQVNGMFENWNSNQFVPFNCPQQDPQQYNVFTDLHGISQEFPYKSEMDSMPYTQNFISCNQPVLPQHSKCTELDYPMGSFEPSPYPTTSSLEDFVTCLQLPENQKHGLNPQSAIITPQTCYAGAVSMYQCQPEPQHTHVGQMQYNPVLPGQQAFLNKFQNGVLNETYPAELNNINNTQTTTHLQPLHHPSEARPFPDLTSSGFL
Peroxisome proliferator-activated receptor gamma (Homo sapiens), sequence (P37231 whole entry, looked up): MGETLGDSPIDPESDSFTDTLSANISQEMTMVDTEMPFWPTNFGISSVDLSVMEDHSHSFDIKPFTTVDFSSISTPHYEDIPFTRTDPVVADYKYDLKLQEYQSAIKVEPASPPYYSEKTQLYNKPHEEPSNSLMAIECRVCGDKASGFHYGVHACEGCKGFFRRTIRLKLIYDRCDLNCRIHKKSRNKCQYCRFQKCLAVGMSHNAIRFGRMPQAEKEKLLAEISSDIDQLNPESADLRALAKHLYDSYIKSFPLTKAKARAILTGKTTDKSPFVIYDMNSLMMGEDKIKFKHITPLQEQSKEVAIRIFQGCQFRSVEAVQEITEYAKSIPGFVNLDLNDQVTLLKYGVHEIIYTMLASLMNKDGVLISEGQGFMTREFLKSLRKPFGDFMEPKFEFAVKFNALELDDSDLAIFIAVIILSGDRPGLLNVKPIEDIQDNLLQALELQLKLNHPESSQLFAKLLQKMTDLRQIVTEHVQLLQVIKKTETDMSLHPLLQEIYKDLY

Cc1cccc(C)c1OCC(C)N (configuration not stated)
inactive: [1] | [2] | [3] | [4] | [5] | [6] | [7]

On1nnc2ccccc21
inactive: [1] | [2] | [3] | [4] | [5] | [6] | [8] | [7] | [9]

CCCCCCOc1ccccc1C(N)=O
inactive: [1] | [2] | [3] | [4] | [5] | [8] | [7] | [9]

C#CC(C)N(C)C(=O)Nc1ccc(Cl)cc1 (configuration not stated)
inactive: [1] | [2] | [3] | [4] | [6] | [8] | [7] | [9]

c1ccc2c(c1)ccc1c3ccccc3ccc21
inactive: [1] | [2] | [3] | [4] | [5] | [8]
active: [6] 24.8 µM

O=C1c2ccccc2C(=O)N1CCl
inactive: [1] | [2] | [3] | [4] | [5] | [6] | [7] | [9]

COCCOC(=O)C1=C(C)NC(C)=C(C(=O)OC(C)C)C1c1cccc([N+](=O)[O-])c1 (configuration not stated)
inactive: [1] | [2] | [3] | [4] | [5] | [8] | [7] | [9]

COc1cc2c(cc1OC)[C@@H]1CC(=O)[C@@H](CC(C)C)CN1CC2
inactive: [1] | [2] | [3] | [4] | [5] | [6] | [8] | [7] | [9]

COC(=O)[C@@H]1[C@H]2C[C@H]3c4[nH]c5ccccc5c4CCN3C[C@@H]2CC[C@@H]1O
inactive: [1] | [2] | [3] | [5] | [6] | [8] | [7] | [9]

C[C@@H](O)[C@H]1C(=O)N2C(C(=O)O)=C(SCCN=CN)C[C@H]12
inactive: [1] | [2] | [3] | [4] | [5] | [6] | [9]

O=C(O)Cc1ccc(Cl)cc1Cl
inactive: [1] | [10] | [3] | [4] | [5] | [6] | [7] | [9]

Cc1ccc(S(=O)(=O)O)c(C)c1
inactive: [1] | [2] | [3] | [4] | [5] | [6] | [8] | [7] | [9]

CC(C)(C)c1n[nH]c(=S)n(N)c1=O
inactive: [1] | [2] | [5] | [6] | [8] | [7]

CCOC(=O)CC(=O)c1ccccc1
inactive: [1] | [2] | [3] | [4] | [5] | [6] | [8] | [7] | [9]

O=Cc1ccc(Cl)c(Cl)c1
inactive: [1] | [2] | [3] | [4] | [5] | [6] | [8] | [7] | [9]

CC(C)c1ccc2cc(C(C)C)ccc2c1
inactive: [1] | [2] | [3] | [5] | [6] | [8]

CC(C)CC(=O)O
inactive: [1] | [2] | [3] | [5] | [7] | [9]

CC1=C(C(=O)O)N2C(=O)[C@@H](NC(=O)[C@H](N)c3ccc(O)cc3)[C@H]2SC1
inactive: [1] | [10] | [2] | [5] | [8] | [9]

Nc1ccc(S(=O)(=O)Nc2ccc(Cl)nn2)cc1
inactive: [1] | [2] | [3] | [4] | [5] | [8] | [7] | [9]

CCN(CC)CC(=O)Nc1c(C)cccc1C
inactive: [1] | [2] | [5] | [6] | [8] | [7] | [9]

CCC(C)(CCC(C)C)C(=O)O (configuration not stated)
inactive: [2] | [5] | [6] | [8] | [7]

CC1(CO)CN(c2ccccc2)NC1=O (configuration not stated)
inactive: [1] | [2] | [5] | [7] | [9]

C=C(C)C(=O)OCc1ccccc1
inactive: [10] | [2] | [3] | [4] | [5] | [8]

Cc1ccccc1C(=O)Nc1ccc(C(=O)N2CCCC(N(C)C)c3ccccc32)cc1 (configuration not stated)
inactive: [5] | [8] | [7]

Cc1[nH]cnc1-c1ccc(Cl)cc1
inactive: [4] | [5] | [6] | [7] | [9]

CC(C)C(=O)OCc1cccc(OC(=O)[C@@H]2N3C(=O)[C@@H](NC(=O)Cc4ccccc4)[C@H]3SC2(C)C)c1
inactive: [4] | [5] | [6] | [8] | [9]
